Results: PubChem BioAssay (NCATS)
Records with an inconclusive call do not appear. Activity calls are given as the source filed them. The call rests on the fitted dose curve; in most records, active means well fitted cell-killing curve with a large enough effect; inconclusive means small, poorly fitted or top-dose-only effect, or effect the other way; inactive means no such curve, though single readings can be large or run the other way.

assay: Quantitative High-Throughput drug screen in 47 multiple myeloma cell lines against the NCATS MIPE library collection: PE2_PLB cell viability assay (AID 1919869); details: PE2_PLB myeloma cells viability, ATP luminescence, 48 h; series mostly up to 45.8 µM; further: nearly all actives have a fitted effect of over 35% in size
From the text: PI: Beverly A. Mock Ph.D.
Laboratory of Cancer Biology and Genetics,
Center for Cancer Research, National Cancer Institute,
National Institute of Health, Bethesda, Maryland
Drug resistance and disease progression are common in multiple myeloma (MM) patients, underscoring the need for new therapeutic combinations. […] We hypothesized that effective combinations would reduce MYC expression and enhance p16 activity. […] These preclinical data identify potentially useful drug combinations for evaluation in drug-resistant MM and reveal potential mechanisms of combined drug sensitivity.
Described herein is the primary MIPE qHTS used to cherrypick compounds. Validated compounds were then further tested for potential synergistic activiy.
[1] Peat TJ, Gaikwad SM, Dubois W, Gyabaah-Kessie N, Zhang S, Gorjifard S, Phyo Z, Andres M, Hughitt VK, Simpson RM, Miller MA, Girvin AT, Taylor A, Williams D, D'Antonio N, Zhang Y, Rajagopalan A, Flietner E, Wilson K, Zhang X, Shinn P, Klumpp-Thomas C, McKnight C, Itkin Z, Chen L, Kazandijian D, Zhang J, Michalowski AM, Simmons JK, Keats J, Thomas CJ, Mock BA. Drug combinations identified by high-throughput screening promote cell cycle transition and upregulate Smad pathways in myeloma. Cancer Lett. 2023 Aug 1;568:216284. doi: 10.1016/j.canlet.2023.216284. Epub 2023 Jun 24. PMID: 37356470; PMCID: PMC10408729.
SEQUENCE No. (e.g., 1, 2, 3, etc.); […] (e.g., Cells, Incubation, Reagent, etc.); VALUE and DESCRIPTION.
1; Cells; 5 uL; white, solid bottom 1536-well Greiner assay plate.
2; Compounds; 23 nL; Kalypsis pin tool (Wako USA) equipped with a 1536-well pin head to transfer to the assay plates.
3; Incubation; 48 hours; 37C incubation.
4; Reagent;5uL; CellTiter Glo (Promega).
5; Detector; 425V; Luminescence; Viewlux PerkinElmer.
NOTES (numbers refer to Sequence numbers above)
1. The cell-based screening methods employed in this study were like those previously published. Briefly, the corresponding myeloma cell lines were screened in 1,536-well plates with 500 cells, 5-uL per well for inhibition of cell viability (assessed by measuring ATP levels with CellTiterGlo).
2. NCATS MIPE 4.0 library of approved and investigational drugs were added using the Kalypsis pin tool. Wells treated with DMSO only for 100% viability and media only for 0% viability were used as controls.
3. The assay plates were covered and incubated for 48 hours in a 37C, 5% CO2 incubator with controlled humidity.
4. After 48 hours, CellTilter-GloTM luminescent substrate mix (Promega) reagent was added to the assay plate and plates we incubated for 5 min at room temperature.
5. Signal was measured as median relative luminescence units on a ViewLux (PerkinElmer) multiplate reader.
[1] Heske CM, Davis MI, Baumgart JT, Wilson K, Gormally MV, Chen L, Zhang X, Ceribelli M, Duveau DY, Guha R, Ferrer M, Arnaldez FI, Ji J, Tran HL, Zhang Y, Mendoza A, Helman LJ, Thomas CJ. Matrix Screen Identifies Synergistic Combination of PARP Inhibitors and Nicotinamide Phosphoribosyltransferase (NAMPT) Inhibitors in Ewing Sarcoma. Clin Cancer Res. 2017 Dec 1;23(23):7301-7311. doi: 10.1158/1078-0432.CCR-17-1121. Epub 2017 Sep 12. PMID: 28899971; PMCID: PMC6636827.
Potency means the concentration at half of the fitted maximal effect.

Row | SMILES | Potency
1 | COc1ccc2c(c1)[C@]13CCCCC1C(C2)N(C)CC3 (stereo not given in full) | inactive
2 | CSCC[C@@H](NC(=O)[C@@H](Cc1ccccc1)NC(=O)CNC(=O)CNC(=O)[C@@H](N)Cc1ccc(O)cc1)C(=O)O | inactive
3 | COc1ccc(C(=O)c2c(C)n(CCN3CCOCC3)c3cc(I)ccc23)cc1 | 13.2 µM (active)
4 | COC1=C[C@@H]2[C@@H]3Cc4ccc(OC)c(O)c4[C@]2(CCN3C)CC1=O | 9.35 µM (active)
5 | C[C@@H]1CC[C@@]2(OC1)O[C@H]1C[C@H]3[C@@H]4CC=C5C[C@@H](O[C@@H]6O[C@H](CO)[C@@H](O[C@@H]7O[C@@H](C)[C@H](O)[C@@H](O)[C@@H]7O)[C@H](O)[C@@H]6O[C@@H]6O[C@@H](C)[C@H](O)[C@@H](O)[C@@H]6O)CC[C@]5(C)[C@@H]4CC[C@]3(C)[C@@H]1[C@H]2C | 4.69 µM (active)
6 | Cc1c(C(=O)c2cccc3ccccc23)c2cccc3c2n1[C@H](CN1CCOCC1)CO3 | 23.5 µM (active)
7 | C[C@]12CC[C@H](O)CC1=CC[C@H]1[C@H]3CCC(=O)[C@@]3(C)CC[C@@H]12 | inactive
8 | O=C(O)CNC(=O)c1c(O)c2ccccc2n(Cc2ccccc2)c1=O | inactive
9 | C[C@]12COC(=O)C[C@@H]1CC[C@@H]1[C@H]2CC[C@@]2(C)[C@H]1CC[C@]2(C)O | inactive
10 | N=c1c2c(-c3ccccc3)c(-c3ccccc3)n(Cc3ccccc3)c2ncn1C1CCC(O)CC1 (stereo not given) | 4.69 µM (active)
11 | C=C[C@@H]1CN2CCC1C[C@H]2[C@H](O)c1ccnc2ccccc12 (stereo not given in full) | 20.9 µM (active)
12 | CCCN1CCO[C@@H]2c3cc(O)ccc3OC[C@@H]21 | inactive
13 | CCCC[N+]1(C)[C@H]2CC(OC(=O)[C@H](CO)c3ccccc3)C[C@H]1[C@H]1O[C@H]12 (stereo not given in full) | inactive
14 | CC(=Cc1csc(C)n1)[C@@H]1C[C@H]2O[C@@H]2CCC[C@H](C)[C@@H](O)[C@@H](C)C(=O)C(C)(C)[C@@H](O)CC(=O)O1 | inactive
15 | O=c1[nH]c2ccc(Cl)cc2c(N[C@@H]2CN3CCC2CC3)c1-c1nc2ccccc2[nH]1 | 0.0743 µM (active)
16 | O=S(=O)(F)Cc1ccccc1 | 0.105 µM (active)
17 | CCN1CCN(C(=O)Cc2ccc(Nc3ncc(F)c(Nc4ccc(C(=O)Nc5ccccc5Cl)cc4)n3)cc2)CC1 | 7.43 µM (active)
18 | COc1cc2cc(c1Cl)N(C)C(=O)C[C@H](OC(=O)C(C)C)[C@]1(C)O[C@H]1[C@H](C)[C@@H]1C[C@@](O)(NC(=O)O1)[C@H](OC)C=CC=C(C)C2 | inactive
19 | CCCCCC[C@H]1C(=O)O[C@H](C)[C@H](NC(=O)c2cccc(NC=O)c2O)C(=O)O[C@@H](C)[C@@H]1OC(=O)CC(C)C | 0.209 µM (active)
20 | CC(C)N[C@@H]1CCn2c(=O)[nH]c3cccc(c32)[C@@H]1O | 4.18 µM (active)

Row | SMILES | Potency
21 | CC(=O)OCC1=C(C(=O)O)N2C(=O)[C@@H](N)[C@@H]2SC1 | inactive
22 | NC1CC1c1ccccc1 (stereo not given) | inactive
23 | O=c1[nH]c2ccccc2n1C1CCN(Cc2ccc(-c3[nH]c4cc5ncnc5cc4nc3-c3ccccc3)cc2)CC1 | 2.35 µM (active)
24 | Cc1ccccc1-n1c(Cn2cnc3c(N)ncnc32)nc2cccc(C)c2c1=O | 0.296 µM (active)
25 | C[C@]12CC[C@H]3[C@@H](CCC4=CC(=O)CC[C@@]43C)[C@H]1CC[C@H]2O | inactive
26 | Cc1nc(-c2ccc(-c3ccc(C(=O)N4CCc5cc6c(cc54)C4(CCN(C)CC4)CO6)cc3)c(C)c2)no1 | inactive
27 | COc1ccc2c(c[n+](C)c3c4cc5c(cc4ccc23)OCO5)c1OC | 7.43 µM (active)
28 | CC1=C(O)C(=O)C=C2C1=CC=C1[C@@]2(C)CC[C@@]2(C)[C@@H]3C[C@](C)(C(=O)O)CC[C@]3(C)CC[C@]12C | 0.743 µM (active)
29 | O=S(=O)(CC1CS1)c1ccc(Oc2ccccc2)cc1 (stereo not given) | 16.6 µM (active)
30 | CC1=NN=C(c2ccc(N)cc2)c2cc3c(cc2C1)OCO3 | inactive
31 | CN1[C@H]2CC(O)C[C@H]1[C@H]1O[C@H]12 (stereo not given in full) | 20.9 µM (active)
32 | CC(N[C@H]1C[C@H]1c1ccccc1)c1ccc2c(c1)OCCO2 (stereo not given in full) | inactive
33 | C[C@@H]1O[C@@H](O[C@@H]2C=C3CC[C@@H]4[C@@H](CC[C@]5(C)[C@H](c6ccc(=O)oc6)CC[C@@]45O)[C@@]3(C)CC2)[C@H](O)[C@H](O)[C@H]1O | 0.0264 µM (active)
34 | CC[C@H]1C=CC=CC[C@@H](C)[C@H](O)[C@@](C)(O)C(=O)[C@@H](C)[C@H](O)[C@@H](C)C(=O)[C@@H](C)[C@H](O)[C@@H](C)C=CC(=O)O[C@@H]2[C@@H](C)[C@H](CC1)O[C@]1(CC[C@H](C)[C@H](C[C@@H](C)O)O1)[C@H]2C | 9.35 µM (active)
35 | Cc1[nH]nc2ccc(-c3cncc(OC[C@@H](N)Cc4c[nH]c5ccccc45)c3)cc12 | 0.935 µM (active)
36 | CC[C@@H]1[C@@H](C)O[C@@](O)([C@@H](C)[C@H](O)[C@H](C)[C@H]2OC(=O)C=CC=C[C@@H](C)[C@@H]([C@@H](C)[C@@H](O)[C@H](C)[C@@]3(O)C[C@H](O[C@H]4C[C@H](O)[C@H](O)[C@H](C)O4)[C@H](CC)[C@@H](C)O3)OC(=O)C=CC=C[C@@H]2C)C[C@H]1O[C@H]1C[C@H](O)[C@H](O)[C@H](C)O1 | 0.833 µM (active)
37 | C1=C2CCCN[C@H]2[C@@H]2C[C@H]1[C@@H]1CCCCN1C2 | inactive
38 | CC1(N2CCC(n3c([C@@H]4CCCNC4)nc4ccccc43)CC2)CCCCCCC1 | 16.6 µM (active)
39 | O=C(Oc1ccc([N+](=O)[O-])cc1)N1CCC(C(O)(c2ccc3c(c2)OCO3)c2ccc3c(c2)OCO3)CC1 | 16.6 µM (active)
40 | CC(=O)N(C)c1cccc(-c2ccnc3c(C(=O)c4cccs4)cnn23)c1 | inactive
